The values below come from ChEMBL document CHEMBL3988442, “University of Dundee, Small-Polar-MMV Screening Library” (2021).

In all, about 53,000 compounds went through this assay and about 900 (1.7%) showed an effect of 50% or more. Many of the other results were omitted from the sample, so strong results are more common in it than they were.

The test system of this assay is Mycobacterium tuberculosis. Briefly: Cornell - Phenotypic assay to identify agents that inhibit growth of Mycobacterium tuberculosis. In kind it is functional. Details: scale not given: direction of the effect not stated beside the values. Particulars: 10 mM as filed; unlikely as a test dose.
Turning to `COc1cc2ncn(Cc3ncc[nH]3)c(=O)c2cc1OC`, the “Percent Effect” value was determined as 6.69%.
Then `CN1C[C@H](O)[C@]2(CCN(Cc3ccc(OC(F)(F)F)cc3)C2)S1(=O)=O`, with 30.47%.
Next, `CC(=O)c1ccc(-n2c(C)cn(CCC(=O)NC(N)=O)c2=O)cc1`: 30.44%; `c1coc(CNCC2Cn3nncc3CO2)c1` (configuration not stated): -14.67%; `Cc1ccc(CN2CCC3(C2)C(=O)N(CC(C)C)c2ccccc23)s1` (configuration not stated): 50.09%.
For the compound `COCCNC(=O)N1CCCC(COc2ccccc2)C1` (configuration not stated), the “Percent Effect” value is recorded as 32.08%.
In the case of `Cc1cc(NC2CCN(c3ccc(F)cc3)CC2)n2nc(C)cc2n1`, the “Percent Effect” value is on record as 39.2%.
Consider `CC(Nc1nc(-c2ccccc2)nc2c1CCNCC2)c1nccs1` (configuration not stated), for which the “Percent Effect” value was 28.69%.
`CS(=O)(=O)NCCNCc1ccc(Br)s1.Cl`: the “Percent Effect” value is on record as -4.859%.
Next, `Cc1ccc([C@]2(O)CC[C@H]3CN(Cc4ccccc4F)C[C@H]32)nc1.O=C(O)CC(O)(CC(=O)O)C(=O)O`: 8.735%; `C=C/C=c1\c(=C/C)oc2c(NCc3ccccc3)ncnc12`: 8.559%.
Then `Fc1ccc(Nc2ccc(C3CCN(Cc4ncc[nH]4)CC3)nc2)nc1`, with 12.33%.
Consider `COc1ccc(CNCC2CCN(c3ccccc3OC)C2)cc1O` (configuration not stated), for which the “Percent Effect” value is 59.98%.
For `Cc1nn(CCNc2ncnc3c2NC(=O)CN3)c(C)c1Cl`, the “Percent Effect” value stood at 45.57%.
`Cc1nnsc1C(=O)NCCNS(=O)(=O)c1cccs1`: the “Percent Effect” value was found to be -32.34%.
Regarding `Br.COc1ccc(OCCc2cc(C3CCN(CC(C)C)C3)n[nH]2)cc1` (configuration not stated), the “Percent Effect” value is 44.88%.
In the case of `COc1cccc(-c2cccc(-c3ccn(CC4COCCO4)n3)c2)n1` (configuration not stated), the “Percent Effect” value is -2.003%.
`Cc1ccccc1CN1CCCC1c1cccc(Nc2nccs2)n1` (configuration not stated): the “Percent Effect” value is 44.82%.
Next, `CC(C)c1cc(C(=O)N2CCN(c3ncc4c(n3)CCOC4)CC2)on1`: -0.8267%; `O=C(O)C1CN(c2cccc(F)c2)CCO1` (configuration not stated): -11.48%.
With `Cc1cnc(CN(Cc2ccccc2)CC(O)c2cccs2)cn1` (configuration not stated), the “Percent Effect” value is reported as -16.83%.
Then `NC(=O)c1ccc(C(=O)N(Cc2ccc(O)cc2)CC2CC2)cc1`, with -5.401%.
Next, `CN1CCC(NC(=O)Nc2ccc(F)c(-n3cccc3)c2)C1=O` (configuration not stated): 84.66%.
As to `COC(=O)C(NC(=O)c1ccc(NC2CC2)nc1)c1ccccc1` (configuration not stated), the “Percent Effect” value turned out to be 107%.
As to `CCc1cnc(CN(C(C)=O)C2CCN(CCc3ccccc3)C2)o1` (configuration not stated), the “Percent Effect” value was -5.219%.
Regarding `COc1ccccc1CNCc1nn(-c2ccccc2)c2c1CCC2`, the “Percent Effect” value is on record as 75.02%.
Next, `CCc1cc(=O)[nH]c2nnc(SCC(=O)OC)n12`: -7.031%; `CC1N(c2cnn(C)c2)C(=O)COC12CCN(Cc1ccco1)CC2.O=C(O)C(F)(F)F` (configuration not stated): 2.626%; `O=C(CC(SC1CCCCC1)C(=O)O)c1ccc(Br)cc1` (configuration not stated): 52.8%.
For the compound `CC(C)n1nc(CN2CCCC2)c2c1CN(CC1CC1)CC2.O=C(O)C(F)(F)F.O=C(O)C(F)(F)F`, the “Percent Effect” value is reported as 3.423%.
Consider `Cl.Cl.O=C(CN1CCN(CC(O)C2CC2)CC1)NCc1ccc(F)cc1` (configuration not stated), for which the “Percent Effect” value is 12.18%.
On to `Cc1noc(-c2c[nH]nc2C2CCCN2C(=O)c2ccccc2)c1C` (configuration not stated), for which the “Percent Effect” value stood at -2.6%.
As for `Cc1cc(=O)[nH]c(NC2CCN(S(=O)(=O)c3ccccc3)CC2)n1`, the “Percent Effect” value is listed as 26.85%.
Next, `CCOCCN(C)C(c1cccnc1)c1ccc(F)cc1F` (configuration not stated): 14%; `COc1ccccc1C(=O)N1CCC(Nc2ccc(C)nn2)CC1`: 2.292%; `CC(CNC(=O)Nc1ccc(N(C)C)nc1)Cn1cccn1` (configuration not stated): 53.74%.
On to `CC(C)COC(=O)N1CC(=O)N(Cc2ccc(Cl)cc2)CC(O)C1` (configuration not stated), for which the “Percent Effect” value was -5.11%.
Regarding `CCc1ccc2c(C3CN(C(C)=O)C3)ncn2c1`, the “Percent Effect” value is 27.54%.
As to `Cc1nc(CN2CCC3(C2)CN(C(=O)c2ccc[nH]2)C3)cs1`, the “Percent Effect” value is 9.497%.
Next, `CN(CC1COc2ccccc2O1)C(=O)C1=NN(C)C(=O)CC1` (configuration not stated): 21.15%; `CCc1c(C)nc(-n2nc(-c3cccs3)cc2N)[nH]c1=O`: 106.9%.
Then `COc1cccc(NC(=O)C2CC(=O)n3cnnc3S2)c1` (configuration not stated), with 106.8%; and `Cc1nn(C)cc1NC(=O)CN1CCC(Oc2cnccn2)CC1`, with 11.01%; and `CS(=O)(=O)c1cnc(N2CCCC2)nc1C1CCN(C(=O)C2CC2)CC1`, with 60.16%.
Next, `CCN(CC)S(=O)(=O)CC(=O)N1CCc2ccc(Cl)cc21`: 4.859%.
With `Fc1cccc(N2CCCC3(CN(Cc4ccco4)CCO3)C2)c1.O=C(O)C(F)(F)F.O=C(O)C(F)(F)F` (configuration not stated), the “Percent Effect” value is given as 14.41%.
Regarding `Cn1ncc2c1NC(=O)CC2c1ccccc1Cl` (configuration not stated), the “Percent Effect” value was -9.252%.
Regarding `Cc1cccc(CN2CCC3(CCN(c4ncccn4)CC3)C2=O)c1.O=C(O)C(F)(F)F`, the “Percent Effect” value came out at 58.32%.
Turning to `Cn1cc(CNc2nc3cc(Cl)ccc3n2C)cn1`, the “Percent Effect” value is 16.71%.
Regarding `CC(C)CCN1N=C(C(=O)N2CCCCCC2)S(=O)(=O)c2ccccc21`, the “Percent Effect” value is given as 8.314%.
On to `Cc1cc(CNc2cc(Cl)ccc2Cl)no1`, for which the “Percent Effect” value came out at 51.97%.
For `Cc1ccc(NCC2(O)CCNCC2)cc1C`, the “Percent Effect” value is given as -25.1%.
As for `Cn1c(=O)c2c(c3ccccc31)OC(C)(C)CC2`, the “Percent Effect” value is reported as 17.08%.
Consider `c1cc(-c2nc3c(c(NCCc4c[nH]cn4)n2)CCNCC3)ccn1`, for which the “Percent Effect” value turned out to be -23.76%.
In the case of `O=C(O)C(F)(F)F.O=C(O)C(F)(F)F.c1c(CN2CCCC2)nc2n1CCN(C1CCOCC1)C2`, the “Percent Effect” value is given as 3.362%.
Then `CCC(O)c1nc2c([nH]1)CC(C)(C)CNC2=O` (configuration not stated), with -22.87%.
For the compound `COc1cccc(CN2CC[C@H](NC(C)=O)[C@@H](O)CC2)c1F`, the “Percent Effect” value is recorded as -15.13%.
Next, `CCc1ccc(-c2cn3c(C(=O)NCC(C)C(=O)NC)csc3n2)cc1` (configuration not stated): 9.06%; `CS(=O)(=O)c1ccc(-c2ccccc2C(=O)O)cc1`: -4.334%.
Next, `COCCN1CC[C@]2(CN(C(=O)c3ccc[nH]3)C[C@H]2C)C1=O`: 14.18%; `CN(C)c1nccc(NCc2cc(-c3ccco3)n[nH]2)n1`: 37.45%.
As to `O=C(O)C1(Oc2ccc3ccccc3c2)CCN(c2ncccn2)CC1`, the “Percent Effect” value was 20.42%.
Then `Cn1cncc1CN1CCCC1c1cncc(Oc2ccc(Cl)cc2)n1` (configuration not stated), with -20.26%.
Take `Cn1cccc1C(O)CNC(=O)COc1ccccc1F` (configuration not stated): the “Percent Effect” value worked out at 31.15%.
Then `C[C@@H]1CN(c2cccnn2)CC[C@@]1(O)C1CCOCC1`, with -7.399%; and `Cc1nc(NC(=O)c2c(-n3cnnn3)sc3c2CCCC3)sc1C`, with 19.43%.
As for `CC(=O)Cn1nc(-c2ccccc2F)ccc1=O`, the “Percent Effect” value is recorded as 6.771%.
As to `Cc1nnc2n1CCN(C(=O)c1cc(C)n(-c3ccccc3)c1C)C2`, the “Percent Effect” value is on record as -35.93%.
Consider `N#Cc1ccc(NC2CCN(c3ncccn3)CC2)cc1Cl`, for which the “Percent Effect” value was 33.47%.
Then `COc1cc(CN2CC(=O)N(c3ccc(C)cc3)CC2C)cc(OC)c1` (configuration not stated), with 47.02%; and `Cn1ccc2cc(C(=O)NC3CCOC(C)(C)C3)ccc21` (configuration not stated), with 38.28%; and `CN(C)c1ccc(C(=O)N2CCCC2c2cnn(C)c2)cn1` (configuration not stated), with 5.002%.
Next, `CC(C)(C)NS(=O)(=O)c1cc(NC(=O)C2CC2)ccc1F`: 50.55%; `Clc1ccc(COCC2CCN(Cc3ccccn3)CC2)cc1.O=C(O)C(=O)O`: 33.78%; `O=c1cc(CN2CCCC2)nc2n1CCCN(CC1CC1)C2`: -16.69%.
As to `CCOC1Sc2nnc(C)n2N=C1c1ccc(F)cc1` (configuration not stated), the “Percent Effect” value is on record as 27.03%.
`Cc1nn2cc(CNc3nccc(CCC(F)(F)F)n3)nc2s1`: the “Percent Effect” value turned out to be 14.28%.
Then `CCN(Cc1nc(Cc2ccccc2)no1)C1CC1`, with -4.646%; and `Cc1ccc(C(=O)N2CC[C@@]3(C[C@@H](NS(C)(=O)=O)CCO3)C2)s1`, with 6.984%.
As to `CCCC(=O)N(CCCN1CCOCC1)c1nc2c(C)ccc(Cl)c2s1.Cl`, the “Percent Effect” value came to 110.2%.
Consider `Cc1cc(CC(C)Nc2nc(-c3cccnc3)nc3c2CNC3)[nH]n1` (configuration not stated), for which the “Percent Effect” value was determined as -19.02%.
Next, `Cc1nn(C)c(C)c1S(=O)(=O)NCCn1ccc(-c2cccs2)n1`: -2.587%; `CCOc1cccc2c1OCC(C(=O)NS(=O)(=O)c1ccc(C)s1)=C2`: 107.6%.
Then `Cc1cc(F)ccc1N1CCC(N2C[C@@H](CN(C)C)[C@@H](CO)C2)CC1`, with 20.05%.
On to `Cc1cccnc1CN(C)C(C(=O)O)c1ccc(-c2ccn[nH]2)cc1` (configuration not stated), for which the “Percent Effect” value is 83.57%.
As to `Cc1cnc(C(=O)N2CCN(c3ncc4c(n3)CCOC4)CC2)cn1`, the “Percent Effect” value is 56.71%.
With `CCOCCNC1(c2ccc(Cl)cc2)CCOCC1`, the “Percent Effect” value is reported as -7.005%.
Regarding `Nc1ncc(-c2ccc(NC(=O)[C@@H]3CCCCN3)cc2)cn1`, the “Percent Effect” value is recorded as -8.73%.
Take `Cc1nc(-c2cccc(N3CCC(N4CCCC4)CC3)c2)cs1`: the “Percent Effect” value was 50.87%.
On to `COCc1nc(CNc2cccc(-c3csc(C)n3)c2)cs1`, for which the “Percent Effect” value came to 38.18%.
`CCCOc1ccc(Cl)cc1CNc1ncnc2oc(C)nc12`: the “Percent Effect” value is recorded as 65.32%.
Then `COC(=O)c1ccc(N2CCC(N(C)c3ccccc3)CC2)nn1`, with 11.3%.
Next, `O=C(NC1CCCCC1)c1ccc(Oc2ccc3nncn3n2)cc1`: -7.341%; `Cc1nc(C)c(C(=O)N2CCc3nnc(C4CCCCN4C)n3CC2)o1` (configuration not stated): 19.3%.
With `COCC(=O)NCCc1nc2cc(-c3ccc(OC)cc3)ncn2n1`, the “Percent Effect” value amounted to 48.11%.
With `CCC(O)Cn1nc(-c2ccc(C(=O)O)cc2)cc1-c1cccc(F)c1` (configuration not stated), the “Percent Effect” value was determined as -3.821%.
In the case of `COc1ccc(N(c2ccccc2)c2ccc(C(=O)O)s2)cc1`, the “Percent Effect” value was determined as 73.26%.
Then `Cc1nc(-c2ccc(CO)cc2)cc(C2CCNCC2)n1.Cl`, with 12.1%; and `CC(C)C(NC(=O)c1cnc(N2CCOCC2)nc1)c1cccs1` (configuration not stated), with 69.04%; and `Cc1cc(C)n(C2=NC(NCCC(C)C)c3c(sc4c3CCCC4)N2)n1` (configuration not stated), with 1.366%.
On to `c1cncc(CNc2ccccc2-c2nn[nH]n2)c1`, for which the “Percent Effect” value is on record as 72.98%.
Take `O=C(Nc1ccnc(OC2CCOC2)c1)c1ccccc1Cl` (configuration not stated): the “Percent Effect” value amounted to 61.48%.
Consider `O=C(c1ccoc1)N1CC[C@@H]2O[C@@H](COCc3ccncc3)CC[C@@H]21`, for which the “Percent Effect” value is 17.45%.
Then `CNC(=O)c1ccc(C2CN(C(=O)c3scnc3C)CCO2)nc1` (configuration not stated), with -17.28%.
Turning to `CC1(C(N)=O)CN(S(=O)(=O)c2cccc(F)c2)CCO1` (configuration not stated), the “Percent Effect” value is reported as -8.727%.
Take `CC[C@H]1N(C)CCC[C@]12CCC(=O)N2Cc1ccncc1.O=C(O)C(F)(F)F.O=C(O)C(F)(F)F`: the “Percent Effect” value is 4.525%.
As for `CCCc1ccc(OC23CCCN(CC2)C3)c(OC)c1` (configuration not stated), the “Percent Effect” value stood at 51.62%.
